Assay outcomes as filed in PubChem.
Compounds with a hit are over-represented: about 8.9% of the library has one in this group of screens.
SW480 rerep = induces DNA re-replication in SW480 colon adenocarcinoma cells | SW480 DNA re-replication, Hoechst DNA content imaging, 48 h | Potency, µM (top dose mostly 46.1 µM), most hits filed as activators | 340,000 tested, 1.8% active | AID 624297; note: nearly all actives have a fitted effect of over 55% in size
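Quantitative HTS format with DMSO vehicle controls; 48 hr drug incubation at 37 C, then 40 min Hoechst staining and scanning imager measurement at 405 nm excitation.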
KB-3-1 tox = kills parental KB-3-1 adenocarcinoma cells | Potency, µM (highest dose often 46.1 µM), hits mostly cytotoxic | 400,000 tested, 1.4% active | KB-3-1 viability, CellTiter-Glo ATP luminescence, 72 h; note: nearly all actives have a fitted effect of over 60% in size
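Here the drug-naive KB-3-1 line serves as comparator for MDR sub-line selectivity; cells received compound titrations, 72 h at 37 °C, then CellTiter-Glo readout.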
MCF10A rereplic = inducers of DNA re-replication in MCF 10A breast cells; MCF 10A DNA re-replication, Hoechst nuclear intensity, 48 h; Potency, µM (highest dose often 46.1 µM), usual class: activators; 350,000 tested, 2.9% active; note: nearly all actives have a fitted effect of over 50% in size
D3 antag = blocks the human D3 dopamine receptor; AID 652054; 360,000 tested, 2.5% active; D3R cells, DiscoveRx beta-arrestin luminescence, antagonist mode; hits give low values; max response, negative = inhibition, %; in the data active = max response below about -50%; inconclusive = no clear call, values can overlap the other calls
Target sequence (P35462 whole entry, looked up): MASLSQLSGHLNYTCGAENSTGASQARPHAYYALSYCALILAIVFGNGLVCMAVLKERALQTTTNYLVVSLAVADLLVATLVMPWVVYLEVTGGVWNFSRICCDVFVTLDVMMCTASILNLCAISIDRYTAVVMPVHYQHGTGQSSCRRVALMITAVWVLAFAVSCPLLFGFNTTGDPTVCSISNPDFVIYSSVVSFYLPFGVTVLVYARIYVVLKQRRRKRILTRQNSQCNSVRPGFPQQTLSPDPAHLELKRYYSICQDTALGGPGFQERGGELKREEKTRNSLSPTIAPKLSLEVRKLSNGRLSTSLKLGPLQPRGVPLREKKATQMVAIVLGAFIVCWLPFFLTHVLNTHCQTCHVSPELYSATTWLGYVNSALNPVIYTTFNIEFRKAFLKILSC
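Cells plated overnight at 1500 cells/well, then exposed to library compounds with dopamine controls for 90 minutes at 37 degrees C. DiscoveRx reagent added for 30–60 minutes at room temperature; luminescence read, quantitative HTS format.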
KB-V1 MDR tox = kills drug-selected multidrug resistant KB-V1 cells; KB-V1 MDR cells viability, CellTiter-Glo, 72 h; Potency, µM (series often up to 46.1 µM), usual class: cytotoxic; 400,000 tested, 3.4% active; note: nearly all actives have a fitted effect of over 60% in size
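Drug-selected KB-V1 cells, grown in DMEM lacking phenol red with 10% FBS, receive compound titrations; after three days at 37 degrees C, surviving cell ATP is quantified by CellTiter-Glo luminescence and responses normalized and curve-fitted.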
DRD3 agonist = D3 dopamine receptor (human) agonism | P35462 | D3R DiscoveRx beta-arrestin cells, luminescence, 90 min | max activation, % | 410,000 tested, 0.58% active | AID 652048; in the data active = max activation above about 30%
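Agonist mode: compounds and dopamine controls were applied to plated cells for 90 min at 37 degrees C after an overnight attachment at 1500 cells/well. Luminescent read-out followed 30 - 60 minutes at room temperature with DiscoveRx detection reagent.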
Large screens that a line does not name were inactive. Unless noted, calls come from the whole dose curve; as a rule, active = well fitted curve in the direction sought with a large enough effect; inconclusive = small, poorly fitted or top-dose-only effect, or another doubt; inactive = no such curve, though single readings can be large; an effect the other way counts as inactive or inconclusive.

CCn1c(/C=C/c2ccccc2)nc2ccccc21	SW480 rerep inconclusive, MCF10A rereplic inconclusive, KB-V1 MDR tox inconclusive
COc1ccc(NC(=O)[C@@H]2CC=C[C@@H]3CCN(C4CC4)C(=O)[C@@H]32)cc1	none (no result: SW480 rerep, MCF10A rereplic, D3 antag, DRD3 agonist)
C=CCOc1c(Br)cc(/C=N/n2c(CC)n[nH]c2=S)cc1Br	SW480 rerep inconclusive, KB-3-1 tox inconclusive, MCF10A rereplic 16µM, D3 antag inconclusive, KB-V1 MDR tox inconclusive
CCOc1ccc(C2=Nc3ccccc3C(c3ccc(N4CCOCC4)cc3)=NN2)cc1	SW480 rerep 20.6µM, KB-3-1 tox 16.4µM, MCF10A rereplic 16.4µM, KB-V1 MDR tox 4.11µM
COC(=O)C(F)(Sc1c(C)n(C)n(-c2ccccc2)c1=O)C(F)(F)F (stereo not drawn)	D3 antag -60
CCc1c(C)c(C#N)c2[nH]c3ccccc3n2c1=S	KB-3-1 tox inconclusive, MCF10A rereplic inconclusive, KB-V1 MDR tox 7.3µM
c1ccc(-c2cc3c(ccc4nonc43)nn2)cc1	none
COc1ccc(C2=NN(C(C#N)c3ccc(OC)cc3)C(c3ccccc3)C2)cc1 (stereo not drawn)	KB-3-1 tox 23µM, MCF10A rereplic inconclusive, KB-V1 MDR tox 6.5µM
CC(=O)NC(c1ccccc1)c1c(O)ccc2ccccc12 (stereo not drawn)	DRD3 agonist 34.3
CCc1cc(=O)n2c([nH]c3ccccc32)c1C#N	MCF10A rereplic inconclusive
COC(=O)c1ccc(C(=O)OC)c(NC(=S)N2CCCC(C)C2)c1 (stereo not drawn)	SW480 rerep inconclusive, KB-V1 MDR tox 18µM
O=C(Nc1cccc2ccccc12)c1csc([C@@H]2O[C@H](CO)[C@@H](O)[C@H]2O)n1	none (no result: SW480 rerep, MCF10A rereplic)
O=C(NC1CCCCC1)C(c1ccncc1)N(Cc1ccccc1)C(=O)c1ccc(-c2ccccc2)[nH]1 (stereo not drawn)	SW480 rerep inconclusive, KB-3-1 tox inconclusive, MCF10A rereplic inconclusive, D3 antag inconclusive, KB-V1 MDR tox 23µM
O=C(c1cccc(S(=O)(=O)N2CCOCC2)c1)N1CCN(C/C=C/c2ccccc2)CC1	MCF10A rereplic inconclusive, DRD3 agonist 31 (no result: KB-3-1 tox, KB-V1 MDR tox)
CSc1ccc(/C=C/C(=O)c2ccc(NC(=O)Cc3ccccc3)cc2)cc1	SW480 rerep 18µM, MCF10A rereplic inconclusive, D3 antag inconclusive, KB-V1 MDR tox inconclusive
Cc1sc2c(c1C)c(=O)n(-c1cccc(C(F)(F)F)c1)c(=O)n2Cc1ccccc1C#N	none (no result: SW480 rerep, MCF10A rereplic, D3 antag)
O=C(NCC1CCCO1)C(c1cccs1)N(C(=O)c1ccc(-c2ccccc2)[nH]1)C1CCCC1 (stereo not drawn)	KB-V1 MDR tox inconclusive
CN(C)CCn1c(NC(=O)c2ccc(Cl)cc2)nc2ccccc21	D3 antag -57.2
Fc1ccc2c(c1)C(c1ccc(N3CCOCC3)cc1)=NNC(c1cccs1)=N2	KB-3-1 tox inconclusive, KB-V1 MDR tox 10.3µM
c1ccc2c(c1)sc[n+]2CCC1CCCCC1	none (no result: SW480 rerep, MCF10A rereplic, D3 antag, DRD3 agonist)
CN1CCc2nc(SCc3ccc(Cl)cc3)c(C#N)c(-c3cccs3)c2C1	SW480 rerep inconclusive, MCF10A rereplic inconclusive, D3 antag -60.2
CN(C(=O)CSc1nc(C2CCCC2)nc2c1c(=O)n(C)c(=O)n2C)c1ccccc1	none (no result: SW480 rerep, MCF10A rereplic, D3 antag)
FC(F)(F)c1cnc(NNC(=S)Nc2ccc(Cl)cc2)c(Cl)c1	SW480 rerep inconclusive, KB-3-1 tox inconclusive, MCF10A rereplic 15µM, D3 antag -64
C[C@@H]1CC2C3CCC4=CC(=O)C=C[C@]4(C)[C@@]3(F)[C@@H](O)C[C@]2(C)[C@@]1(O)C(=O)COC(=O)c1cccc(S(=O)(=O)O)c1 (stereo partly drawn)	none (no result: KB-3-1 tox, D3 antag, KB-V1 MDR tox, DRD3 agonist)
O=C(NC1CCCC1)C1c2ccccc2OCC(=O)N1Cc1ccccn1 (stereo not drawn)	D3 antag -58 (no result: SW480 rerep, MCF10A rereplic)
Cc1ccc(-n2c(SCc3ccccc3C)nc3[nH]ncc3c2=O)cc1C	none (no result: SW480 rerep, MCF10A rereplic, D3 antag)
Cc1cccc(OCCSc2nncn2C)c1	none
O=C(Nc1nc(-c2ccccc2)cs1)c1ccc2c(=O)n3c(nc2c1)CCCCC3	KB-3-1 tox inconclusive, MCF10A rereplic 18µM, KB-V1 MDR tox inconclusive
